The panel holds about 79,000 compounds, 15% with a hit somewhere; the sample as a whole holds those more often. Active and inactive are the calls of the source. No stated cut-off is given here; in the data, active means growth inhibition above about 70%; inactive means the rest.
Columns and labels:
[1] = NCI Yeast Anticancer Drug Screen. Data for the rad52 strain (AID 147);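 further: 0% = growth of vehicle-treated control cultures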; conditions: S. cerevisiae rad52 mutant growth inhibition, active compounds read high
Procedure, shortened: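 The repair-mutant yeast strain was incubated with compounds, then growth was read and inhibition derived relative to vehicle.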

[2] = NCI Yeast Anticancer Drug Screen. Data for the wt1 strain (AID 149);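 further: 0% = growth of vehicle-treated wt1 cultures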; conditions: S. cerevisiae wt1 strain (SPY 50644) growth inhibition, active compounds read high
Procedure, shortened: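 The wt1 strain was treated with compounds, and growth was compared with vehicle-treated cultures to give inhibition.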

[3] = NCI Yeast Anticancer Drug Screen. Data for the rad50EPP+ strain (AID 151);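 further: 0% = growth of vehicle-treated control cultures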; conditions: S. cerevisiae rad50 mutant strain, active compounds read high
Procedure, shortened: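 Vehicle-normalised growth inhibition; rad50EPP+ yeast strain, altered in DNA damage repair, compound-treated.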

[4] = NCI Yeast Anticancer Drug Screen. Data for the mgt1 strain (AID 153); conditions: S. cerevisiae mgt1 mutant growth inhibition, active compounds read high
Procedure, shortened: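 Vehicle-normalized growth inhibition is determined in mgt1 yeast, a strain selected for a defined alteration in DNA repair or cell cycle control.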

[5] = NCI Yeast Anticancer Drug Screen. Data for the rad50 strain (AID 155);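 further: 0% = growth of vehicle-only cultures of the same strain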; conditions: S. cerevisiae rad50 strain growth inhibition, active compounds read high
Procedure, shortened: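 Cells are treated with compound, grown, and their growth is then scored against vehicle-only cultures of the same repair-deficient yeast strain.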

[6] = NCI Yeast Anticancer Drug Screen. Data for the mec2-1 strain (AID 157); conditions: S. cerevisiae mec2-1 strain, active compounds read high
Procedure, shortened: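 Mutant yeast (mec2-1) grown with compound; growth inhibition relative to vehicle control reported.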

[7] = NCI Yeast Anticancer Drug Screen. Data for the rad14 strain (AID 159);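 further: 0% = growth of vehicle-treated control cultures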; conditions: S. cerevisiae rad14 strain growth inhibition, active compounds read high
Procedure, shortened: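 Readout: yeast growth inhibition, referenced to vehicle-only cultures. Strain bears a defined alteration in DNA damage repair.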

[8] = NCI Yeast Anticancer Drug Screen. Data for the sgs1 mgt1 strain (AID 161);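 further: 0% = growth of cultures given vehicle only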; conditions: S. cerevisiae sgs1 mgt1 strain, active compounds read high
Procedure, shortened: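 Yeast cells carrying a defined DNA-repair defect were exposed to test compounds. Growth inhibition was measured relative to vehicle-treated controls.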

[9] = NCI Yeast Anticancer Drug Screen. Data for the cln2 rad14 strain (AID 165);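 further: 0% = growth equal to vehicle treated cultures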; conditions: S. cerevisiae cln2 rad14 strain, active compounds read high
Procedure, shortened: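 Readout is yeast growth inhibition versus vehicle-treated controls, using a strain with cln2 and rad14 alterations exposed to compound.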

[10] = NCI Yeast Anticancer Drug Screen. Data for the bub3 strain (AID 167); conditions: S. cerevisiae bub3 mutant strain, active compounds read high
Procedure, shortened: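 Part of a panel of yeast mutants defective in DNA damage repair or cell cycle regulation. Each strain is grown with compound, and inhibition is calculated relative to solvent-treated cultures.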

[11] = NCI Yeast Anticancer Drug Screen. Data for the wt2 strain (AID 169);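 further: 0% = growth of vehicle-treated yeast cultures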; conditions: S. cerevisiae wt2 strain growth inhibition, active compounds read high
Procedure, shortened: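 Against vehicle-treated controls, the growth of yeast exposed to each compound was compared, and the inhibition was recorded.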

[12] = NCI Yeast Anticancer Drug Screen. Data for the mlh1 strain (AID 171);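 further: 0% = growth of vehicle-treated control cultures of the same strain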; conditions: S. cerevisiae mlh1 strain growth inhibition, active compounds read high
Procedure, shortened: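 Measured: yeast growth. Reference: vehicle-treated controls. Organism: strain with a defined alteration affecting DNA damage repair or cell cycle control, treated with compound.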

[13] = NCI Yeast Anticancer Drug Screen. Data for the mlh1 rad18 strain (AID 175); conditions: S. cerevisiae mlh1 rad18 strain growth inhibition, active compounds read high
Procedure, shortened: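 Genetically defined yeast (DNA repair-deficient) exposed to compounds; growth inhibition determined relative to vehicle.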

[14] = NCI Yeast Anticancer Drug Screen. Data for the rad18 strain (AID 177); conditions: S. cerevisiae rad18 mutant growth inhibition, active compounds read high
Procedure, shortened: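 Vehicle-treated cultures served as the baseline for scoring compound-induced growth inhibition in DNA-repair-mutant yeast.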

[15] = at 5.0 µM (retest, dose inferred, filed as 0.5)
[16] = at 50.0 µM (retest, dose inferred, filed as 5.0)

Measured: growth inhibition

O=C(NCCCCNCCCNC(=O)c1cc(-c2ccccc2)nc2ccccc12)c1cc(-c2ccccc2)nc2ccccc12
active: [1]; at 100.0 µM 92% | [2]; at 100.0 µM 91% | [3]; at 100.0 µM 91% | [4]; at 100.0 µM 94% | [5]; at 33.0 µM 81% | [5]; [16] 97% | [5]; at 50.0 µM 97% | [5]; at 100.0 µM 92% | [6]; at 50.0 µM 97.3% | [6]; at 100.0 µM 94% | [7]; at 33.0 µM 96% | [7]; at 100.0 µM 94% | [8]; at 50.0 µM 97.5% | [9]; at 50.0 µM 97.6% | [10]; at 50.0 µM 97.2% | [10]; at 100.0 µM 92% | [11]; at 100.0 µM 93% | [12]; at 100.0 µM 94% | [13]; [16] 92% | [14]; at 33.0 µM 89% | [14]; at 100.0 µM 91%
inactive: [1]; at 1.2 µM -1% | [1]; at 3.7 µM -1% | [1]; at 11.0 µM -3% | [1]; at 33.0 µM 40% | [2]; at 1.2 µM 6% | [2]; at 3.7 µM 2% | [2]; at 11.0 µM 2% | [2]; at 33.0 µM 5% | [3]; at 1.2 µM 1% | [3]; at 3.7 µM 4% | [3]; at 11.0 µM 12% | [3]; at 33.0 µM 32% | [4]; at 1.2 µM 2% | [4]; at 3.7 µM 2% | [4]; at 11.0 µM -1% | [4]; at 33.0 µM 59% | [5]; at 1.2 µM -5% | [5]; at 3.7 µM -5% | [5]; [15] -29% | [5]; at 11.0 µM -3% | [6]; at 1.2 µM -1% | [6]; at 3.7 µM -3% | [6]; [15] -15% | [6]; at 11.0 µM -4% | [6]; at 33.0 µM 56% | [6]; [16] 59% | [7]; at 1.2 µM 0% | [7]; at 3.7 µM -2% | [7]; at 11.0 µM 1% | [8]; [15] -16% | [8]; [16] 58% | [9]; [15] 40% | [9]; [16] 55% | [10]; at 1.2 µM -2% | [10]; at 3.7 µM -1% | [10]; [15] -8% | [10]; at 11.0 µM -2% | [10]; at 33.0 µM 50% | [10]; [16] 65% | [11]; at 1.2 µM 2% | [11]; at 3.7 µM -1% | [11]; at 11.0 µM -2% | [11]; at 33.0 µM 20% | [12]; at 1.2 µM 0% | [12]; at 3.7 µM -1% | [12]; at 11.0 µM 0% | [12]; at 33.0 µM 63% | [13]; [15] -13% | [13]; at 50.0 µM 39.5% | [14]; at 1.2 µM 0% | [14]; at 3.7 µM -1% | [14]; at 11.0 µM -1%
